Drawing on ChEMBL document CHEMBL1961873, “Compounds: GSK PKIS; Assays: Nanosyn kinase panel” (2012), this text covers inhibition for seven molecules.

In assay [1] the target is High affinity nerve growth factor receptor (Homo sapiens) (UniProt P04629). As to conditions: at 1 µM.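 Further: each value is the mean percent inhibition of TRKA.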
For assay [2], the target named is BDNF/NT-3 growth factors receptor (Homo sapiens) (UniProt Q16620). As to conditions: at 0.1 µM.
Assay [3] has the same target. As to conditions: at 1 µM.
Assay [4] has as its target NT-3 growth factor receptor (Homo sapiens) (UniProt Q16288). As to conditions: at 0.1 µM.
The target is the same in assay [5]. As to conditions: at 1 µM.
Assay [6] concerns the target T1, Tyrosine-protein kinase TXK (Homo sapiens) (UniProt P42681).
T1 sequence (whole entry): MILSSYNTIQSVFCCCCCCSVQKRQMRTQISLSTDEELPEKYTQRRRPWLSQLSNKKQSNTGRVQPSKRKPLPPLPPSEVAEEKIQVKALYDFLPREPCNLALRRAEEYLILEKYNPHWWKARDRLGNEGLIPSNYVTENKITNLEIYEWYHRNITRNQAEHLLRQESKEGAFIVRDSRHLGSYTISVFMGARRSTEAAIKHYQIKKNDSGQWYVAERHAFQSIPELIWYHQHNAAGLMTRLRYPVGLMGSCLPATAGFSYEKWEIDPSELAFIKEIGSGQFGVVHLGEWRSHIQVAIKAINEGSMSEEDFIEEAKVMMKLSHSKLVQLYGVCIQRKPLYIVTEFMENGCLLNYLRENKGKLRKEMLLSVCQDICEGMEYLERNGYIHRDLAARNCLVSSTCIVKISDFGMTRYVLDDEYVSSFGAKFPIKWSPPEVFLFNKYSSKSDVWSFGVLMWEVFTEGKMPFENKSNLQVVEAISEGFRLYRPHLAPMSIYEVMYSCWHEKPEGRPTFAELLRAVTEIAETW
As to conditions: at 0.1 µM.

The target in assay [7] is T1, Tyrosine-protein kinase TXK (Homo sapiens). As to conditions: at 1 µM.
The target of assay [8] is Non-receptor tyrosine-protein kinase TYK2 (Homo sapiens) (UniProt P29597). As to conditions: at 0.1 µM.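 Further: each value is a mean of the inhibition readings.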
Sequence of Non-receptor tyrosine-protein kinase TYK2 (Homo sapiens) (P29597 whole entry): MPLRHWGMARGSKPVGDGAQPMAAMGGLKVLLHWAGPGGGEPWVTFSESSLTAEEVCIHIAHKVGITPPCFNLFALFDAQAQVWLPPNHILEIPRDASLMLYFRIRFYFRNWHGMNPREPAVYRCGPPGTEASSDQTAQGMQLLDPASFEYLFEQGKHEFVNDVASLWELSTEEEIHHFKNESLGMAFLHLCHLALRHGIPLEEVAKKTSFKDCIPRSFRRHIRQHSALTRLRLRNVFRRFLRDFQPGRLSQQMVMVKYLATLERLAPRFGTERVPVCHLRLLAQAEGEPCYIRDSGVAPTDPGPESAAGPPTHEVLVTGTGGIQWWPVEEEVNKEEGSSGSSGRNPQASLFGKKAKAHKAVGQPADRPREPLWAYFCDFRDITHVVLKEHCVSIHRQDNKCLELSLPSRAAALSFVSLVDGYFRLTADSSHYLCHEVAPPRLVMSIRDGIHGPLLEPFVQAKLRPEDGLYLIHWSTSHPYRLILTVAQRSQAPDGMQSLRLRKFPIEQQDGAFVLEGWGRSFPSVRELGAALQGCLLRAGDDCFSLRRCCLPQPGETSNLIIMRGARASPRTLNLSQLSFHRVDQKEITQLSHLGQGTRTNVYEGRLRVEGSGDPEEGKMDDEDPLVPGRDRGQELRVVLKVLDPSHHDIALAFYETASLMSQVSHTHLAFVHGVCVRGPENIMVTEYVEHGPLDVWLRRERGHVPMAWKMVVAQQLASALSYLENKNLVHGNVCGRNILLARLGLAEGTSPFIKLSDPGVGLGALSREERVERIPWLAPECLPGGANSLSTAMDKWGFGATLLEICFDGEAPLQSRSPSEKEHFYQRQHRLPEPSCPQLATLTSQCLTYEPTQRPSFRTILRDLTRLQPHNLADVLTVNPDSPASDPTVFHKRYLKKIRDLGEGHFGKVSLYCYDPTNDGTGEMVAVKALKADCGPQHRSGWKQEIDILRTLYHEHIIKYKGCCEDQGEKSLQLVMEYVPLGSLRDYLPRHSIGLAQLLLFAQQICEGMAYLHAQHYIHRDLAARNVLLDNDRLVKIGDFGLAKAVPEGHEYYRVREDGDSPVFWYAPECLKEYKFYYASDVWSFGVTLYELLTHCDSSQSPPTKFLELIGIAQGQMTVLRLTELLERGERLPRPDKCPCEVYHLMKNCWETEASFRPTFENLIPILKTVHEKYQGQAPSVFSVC
The target in assay [9] is T2, Dual specificity protein kinase TTK (Homo sapiens) (UniProt P33981).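 Further: reported figures are mean TTK inhibition at 1 µM.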
T2 sequence (whole entry): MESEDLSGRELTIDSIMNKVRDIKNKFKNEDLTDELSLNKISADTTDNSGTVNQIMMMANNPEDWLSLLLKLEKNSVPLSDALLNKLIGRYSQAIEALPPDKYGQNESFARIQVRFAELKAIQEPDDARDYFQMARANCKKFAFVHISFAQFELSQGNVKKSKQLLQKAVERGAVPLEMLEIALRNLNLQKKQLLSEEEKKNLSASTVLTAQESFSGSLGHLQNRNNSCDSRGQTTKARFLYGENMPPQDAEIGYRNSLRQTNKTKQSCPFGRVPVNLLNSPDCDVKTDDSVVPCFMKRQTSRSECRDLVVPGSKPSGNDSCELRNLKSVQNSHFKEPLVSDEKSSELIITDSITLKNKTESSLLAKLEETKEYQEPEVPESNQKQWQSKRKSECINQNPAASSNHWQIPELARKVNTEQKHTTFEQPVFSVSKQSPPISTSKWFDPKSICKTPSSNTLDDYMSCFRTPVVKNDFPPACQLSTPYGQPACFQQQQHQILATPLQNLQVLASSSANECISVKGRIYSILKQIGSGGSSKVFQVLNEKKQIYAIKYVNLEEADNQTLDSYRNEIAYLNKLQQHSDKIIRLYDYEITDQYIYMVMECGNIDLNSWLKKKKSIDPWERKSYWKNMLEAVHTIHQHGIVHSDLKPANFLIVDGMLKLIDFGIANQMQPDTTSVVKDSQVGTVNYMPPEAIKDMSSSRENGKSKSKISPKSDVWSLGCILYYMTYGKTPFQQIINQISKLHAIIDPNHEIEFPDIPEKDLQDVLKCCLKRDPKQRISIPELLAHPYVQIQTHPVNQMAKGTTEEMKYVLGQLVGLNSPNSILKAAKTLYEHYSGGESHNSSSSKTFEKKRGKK
As to conditions: at 1 µM.

In assay [10] the target is T3, Aurora kinase A (Homo sapiens) (UniProt O14965).
T3 sequence (whole entry): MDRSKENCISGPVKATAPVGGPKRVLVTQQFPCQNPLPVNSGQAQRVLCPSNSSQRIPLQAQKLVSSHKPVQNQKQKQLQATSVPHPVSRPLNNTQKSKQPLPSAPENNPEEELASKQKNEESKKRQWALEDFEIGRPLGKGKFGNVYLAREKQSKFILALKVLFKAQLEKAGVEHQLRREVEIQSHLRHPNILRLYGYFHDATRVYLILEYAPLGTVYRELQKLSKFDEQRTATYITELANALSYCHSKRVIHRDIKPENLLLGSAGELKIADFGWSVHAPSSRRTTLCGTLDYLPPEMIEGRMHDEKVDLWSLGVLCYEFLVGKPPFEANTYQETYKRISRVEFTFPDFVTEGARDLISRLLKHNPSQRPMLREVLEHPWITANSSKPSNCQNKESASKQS
As to conditions: at 0.1 µM.

Assay [11] deals with T3, Aurora kinase A (Homo sapiens). As to conditions: at 1 µM.
Assay [12] has as its target Aurora kinase B (Homo sapiens) (UniProt Q96GD4). As to conditions: at 0.1 µM.
Assay [13] has the same target. As to conditions: at 1 µM.
The target in assay [14] is T4, Aurora kinase C (Homo sapiens) (UniProt Q9UQB9).
T4 sequence (whole entry): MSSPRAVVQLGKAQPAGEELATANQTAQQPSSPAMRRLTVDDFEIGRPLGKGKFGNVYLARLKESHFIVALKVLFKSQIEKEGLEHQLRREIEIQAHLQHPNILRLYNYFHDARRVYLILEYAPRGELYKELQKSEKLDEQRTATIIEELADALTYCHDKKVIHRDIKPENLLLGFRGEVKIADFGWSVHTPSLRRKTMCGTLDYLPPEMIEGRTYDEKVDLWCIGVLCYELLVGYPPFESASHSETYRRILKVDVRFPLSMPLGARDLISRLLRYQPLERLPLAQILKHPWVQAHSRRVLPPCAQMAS
As to conditions: at 0.1 µM.

Assay [15] deals with T4, Aurora kinase C (Homo sapiens). As to conditions: at 1 µM.
Assay [16] concerns the target Serine/threonine-protein kinase 10 (Homo sapiens) (UniProt O94804). As to conditions: at 0.1 µM.
Assay [17] has the same target. As to conditions: at 1 µM.
Assay [18] deals with T5, Mitogen-activated protein kinase kinase kinase kinase 2 (Homo sapiens) (UniProt Q12851).
T5 sequence (whole entry): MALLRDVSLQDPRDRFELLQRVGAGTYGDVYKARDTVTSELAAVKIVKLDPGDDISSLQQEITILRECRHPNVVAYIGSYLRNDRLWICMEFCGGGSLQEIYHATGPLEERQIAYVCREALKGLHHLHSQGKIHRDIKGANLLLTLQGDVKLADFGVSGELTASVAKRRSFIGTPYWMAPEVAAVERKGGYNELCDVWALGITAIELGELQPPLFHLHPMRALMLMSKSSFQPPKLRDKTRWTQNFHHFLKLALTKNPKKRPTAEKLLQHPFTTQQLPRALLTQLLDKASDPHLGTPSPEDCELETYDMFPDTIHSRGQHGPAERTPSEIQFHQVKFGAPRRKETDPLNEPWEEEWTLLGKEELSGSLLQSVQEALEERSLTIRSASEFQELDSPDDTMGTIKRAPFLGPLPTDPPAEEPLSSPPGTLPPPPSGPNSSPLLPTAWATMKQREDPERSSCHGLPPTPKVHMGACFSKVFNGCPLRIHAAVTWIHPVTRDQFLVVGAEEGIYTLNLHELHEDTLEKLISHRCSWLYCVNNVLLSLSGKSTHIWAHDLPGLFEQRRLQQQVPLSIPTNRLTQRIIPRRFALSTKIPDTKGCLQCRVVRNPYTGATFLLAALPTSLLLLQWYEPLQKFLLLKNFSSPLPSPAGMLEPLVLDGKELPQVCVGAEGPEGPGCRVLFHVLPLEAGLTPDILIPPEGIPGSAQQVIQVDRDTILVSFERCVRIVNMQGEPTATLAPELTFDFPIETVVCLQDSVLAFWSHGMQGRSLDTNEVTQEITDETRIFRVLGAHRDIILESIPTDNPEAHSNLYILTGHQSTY
As to conditions: at 0.1 µM.

Assay [19] addresses T5, Mitogen-activated protein kinase kinase kinase kinase 2 (Homo sapiens). As to conditions: at 1 µM.
In assay [20] the target is Mitogen-activated protein kinase kinase kinase kinase 4 (Homo sapiens) (UniProt O95819). As to conditions: at 0.1 µM.

Sequence of Aurora kinase B (Homo sapiens) (Q96GD4 whole entry): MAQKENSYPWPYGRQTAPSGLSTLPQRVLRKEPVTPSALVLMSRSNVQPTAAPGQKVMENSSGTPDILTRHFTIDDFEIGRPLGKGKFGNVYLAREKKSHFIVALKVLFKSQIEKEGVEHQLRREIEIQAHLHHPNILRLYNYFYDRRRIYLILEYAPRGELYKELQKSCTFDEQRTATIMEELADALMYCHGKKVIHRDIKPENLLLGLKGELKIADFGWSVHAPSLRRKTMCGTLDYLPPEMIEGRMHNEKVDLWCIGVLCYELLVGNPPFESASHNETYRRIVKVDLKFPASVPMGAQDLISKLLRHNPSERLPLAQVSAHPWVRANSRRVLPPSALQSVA
Sequence of NT-3 growth factor receptor (Homo sapiens) (Q16288 32-839 limits assumed): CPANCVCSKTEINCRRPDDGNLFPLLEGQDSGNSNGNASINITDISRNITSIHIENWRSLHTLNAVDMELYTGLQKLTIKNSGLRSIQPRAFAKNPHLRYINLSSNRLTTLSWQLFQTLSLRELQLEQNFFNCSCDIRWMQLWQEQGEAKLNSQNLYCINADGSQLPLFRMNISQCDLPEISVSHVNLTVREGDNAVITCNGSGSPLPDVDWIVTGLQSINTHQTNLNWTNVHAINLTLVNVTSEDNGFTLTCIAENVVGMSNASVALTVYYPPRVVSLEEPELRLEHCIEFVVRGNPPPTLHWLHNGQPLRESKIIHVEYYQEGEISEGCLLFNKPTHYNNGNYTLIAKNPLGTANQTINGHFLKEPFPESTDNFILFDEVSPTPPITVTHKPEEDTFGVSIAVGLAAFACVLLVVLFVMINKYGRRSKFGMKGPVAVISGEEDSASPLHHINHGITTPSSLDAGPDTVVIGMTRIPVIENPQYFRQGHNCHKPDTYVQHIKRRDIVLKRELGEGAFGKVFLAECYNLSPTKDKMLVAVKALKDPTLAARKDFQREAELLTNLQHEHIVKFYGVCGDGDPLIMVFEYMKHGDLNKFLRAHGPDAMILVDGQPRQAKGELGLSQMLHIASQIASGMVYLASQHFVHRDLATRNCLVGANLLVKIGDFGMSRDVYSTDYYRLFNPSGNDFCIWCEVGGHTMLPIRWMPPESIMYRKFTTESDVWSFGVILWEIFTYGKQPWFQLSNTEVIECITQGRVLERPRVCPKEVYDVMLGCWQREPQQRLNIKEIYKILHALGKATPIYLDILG
Sequence of BDNF/NT-3 growth factors receptor (Homo sapiens) (Q16620 32-822 limits assumed): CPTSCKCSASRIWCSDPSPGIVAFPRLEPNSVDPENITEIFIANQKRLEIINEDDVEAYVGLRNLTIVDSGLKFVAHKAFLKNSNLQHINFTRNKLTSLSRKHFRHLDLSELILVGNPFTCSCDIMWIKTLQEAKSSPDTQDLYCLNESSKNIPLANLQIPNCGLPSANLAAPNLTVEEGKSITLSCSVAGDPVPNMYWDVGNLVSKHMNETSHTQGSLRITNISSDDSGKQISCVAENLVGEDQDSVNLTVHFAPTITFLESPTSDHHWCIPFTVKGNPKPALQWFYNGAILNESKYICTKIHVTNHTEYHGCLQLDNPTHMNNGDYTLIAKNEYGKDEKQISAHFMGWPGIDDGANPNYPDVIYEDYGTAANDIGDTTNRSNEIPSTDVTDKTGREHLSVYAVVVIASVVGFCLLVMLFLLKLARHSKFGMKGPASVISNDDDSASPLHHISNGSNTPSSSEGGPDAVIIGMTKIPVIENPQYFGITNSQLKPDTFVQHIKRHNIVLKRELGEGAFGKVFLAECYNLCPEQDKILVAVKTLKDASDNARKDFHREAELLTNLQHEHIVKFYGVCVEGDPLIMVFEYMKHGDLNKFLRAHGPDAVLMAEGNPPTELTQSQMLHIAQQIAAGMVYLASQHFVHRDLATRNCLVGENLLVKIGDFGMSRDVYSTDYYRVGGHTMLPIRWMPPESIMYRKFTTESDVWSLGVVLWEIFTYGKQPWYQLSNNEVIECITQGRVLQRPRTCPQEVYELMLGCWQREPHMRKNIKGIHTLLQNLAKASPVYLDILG
Sequence of Serine/threonine-protein kinase 10 (Homo sapiens) (O94804 whole entry, looked up): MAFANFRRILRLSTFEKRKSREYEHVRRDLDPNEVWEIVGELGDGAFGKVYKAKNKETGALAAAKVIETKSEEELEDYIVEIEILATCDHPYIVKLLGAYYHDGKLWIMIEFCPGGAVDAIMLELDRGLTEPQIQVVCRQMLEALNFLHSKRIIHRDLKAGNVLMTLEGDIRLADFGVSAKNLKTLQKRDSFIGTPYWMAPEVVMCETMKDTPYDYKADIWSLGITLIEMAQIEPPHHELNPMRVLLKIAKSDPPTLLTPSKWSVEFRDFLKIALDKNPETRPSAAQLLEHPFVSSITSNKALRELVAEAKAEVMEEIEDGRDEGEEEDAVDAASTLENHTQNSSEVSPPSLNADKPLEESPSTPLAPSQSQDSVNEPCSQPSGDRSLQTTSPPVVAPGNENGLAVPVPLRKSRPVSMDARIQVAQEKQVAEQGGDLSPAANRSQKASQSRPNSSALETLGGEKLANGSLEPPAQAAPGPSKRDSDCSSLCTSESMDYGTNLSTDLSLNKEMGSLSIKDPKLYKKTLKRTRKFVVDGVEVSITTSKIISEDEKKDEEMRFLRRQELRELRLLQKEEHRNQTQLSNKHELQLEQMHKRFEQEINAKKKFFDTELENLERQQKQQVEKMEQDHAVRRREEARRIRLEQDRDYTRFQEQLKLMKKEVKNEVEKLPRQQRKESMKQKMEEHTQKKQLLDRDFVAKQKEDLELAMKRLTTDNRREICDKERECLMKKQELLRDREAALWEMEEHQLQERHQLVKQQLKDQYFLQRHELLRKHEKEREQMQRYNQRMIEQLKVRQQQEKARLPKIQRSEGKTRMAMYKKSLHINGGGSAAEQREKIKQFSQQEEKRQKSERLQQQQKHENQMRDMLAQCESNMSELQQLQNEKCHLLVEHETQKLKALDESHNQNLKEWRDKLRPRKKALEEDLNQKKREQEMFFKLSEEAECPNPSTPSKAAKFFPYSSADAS
Sequence of High affinity nerve growth factor receptor (Homo sapiens) (P04629 33-796 limits assumed): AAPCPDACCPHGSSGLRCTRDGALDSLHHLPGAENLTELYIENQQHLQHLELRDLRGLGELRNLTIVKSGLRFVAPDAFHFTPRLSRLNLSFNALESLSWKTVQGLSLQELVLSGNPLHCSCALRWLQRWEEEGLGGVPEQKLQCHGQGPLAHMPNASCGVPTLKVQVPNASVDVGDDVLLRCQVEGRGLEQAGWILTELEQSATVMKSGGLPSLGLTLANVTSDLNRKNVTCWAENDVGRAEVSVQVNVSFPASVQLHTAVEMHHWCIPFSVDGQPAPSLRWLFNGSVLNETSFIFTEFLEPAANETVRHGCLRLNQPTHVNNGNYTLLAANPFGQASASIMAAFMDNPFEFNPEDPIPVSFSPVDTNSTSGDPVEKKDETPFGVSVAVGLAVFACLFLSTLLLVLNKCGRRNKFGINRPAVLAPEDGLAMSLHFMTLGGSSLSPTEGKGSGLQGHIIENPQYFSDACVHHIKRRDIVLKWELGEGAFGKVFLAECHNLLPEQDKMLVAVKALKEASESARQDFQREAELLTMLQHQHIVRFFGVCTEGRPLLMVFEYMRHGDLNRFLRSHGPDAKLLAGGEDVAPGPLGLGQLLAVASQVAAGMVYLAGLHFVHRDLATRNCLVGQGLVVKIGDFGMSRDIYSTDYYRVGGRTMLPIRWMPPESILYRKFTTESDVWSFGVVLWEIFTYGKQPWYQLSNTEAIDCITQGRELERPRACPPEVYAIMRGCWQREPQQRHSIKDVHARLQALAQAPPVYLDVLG

Broadly, the inhibition is the relative decrease from the control value, in per cent. On to `COc1cc2ncn(-c3cc(OCCc4ccccc4)c(C(N)=O)s3)c2cc1OC`, for which the inhibition in assay [1] came out at 3.49%; in assay [2], 1.14%; in assay [3] it was 8.57%; in [4] it was 2.85%; in assay [5] it was 14.7%; in [6], 2.33%. The inhibition was 3.1% in assay [7]; -3.55% in assay [8]; 6.73% in assay [9]; 2.54% in assay [10]; 8.4% in assay [11]; 3.16% in assay [12]. Besides, the inhibition is 7.8% in assay [13]; 1.23% in assay [14]; 8.14% in [15]; 25% in assay [16]; 66.7% in [17]; 1.21% in [18]. The inhibition in assay [19] was determined as 7.11%; in [20] it was 5.29%.

Turning to `NC(=O)c1ccc(Oc2nccc(-c3c(-c4ccc(F)cc4)ncn3C3CCNCC3)n2)cc1`, the inhibition was determined as 5.13% in assay [1]; 4.3% in assay [2]; 5.18% in assay [3]; 3.1% in assay [4]; 4.93% in assay [5]; 8.98% in assay [6]. Moreover, the inhibition in assay [7] is 6.85%; in assay [8] it was -1.79%; in [9] it was 12.5%; in [10], 3.58%; in assay [11], 2.99%; in assay [12] it was 2.63%. In addition, the inhibition is 3.74% in assay [13]; 2.2% in assay [14]; 0.43% in assay [15]; 7.75% in assay [16]; 8.82% in assay [17]; -0.61% in assay [18]. Further, the inhibition in assay [19] came to 1.55%; in [20], 1.45%.

For the molecule `O=C1Nc2ccccc2/C1=C/Nc1ccc(-n2cncn2)cc1`, the inhibition in [1] came out at 44.2%; in assay [2], 11.7%; in assay [3] it was 56.5%; in assay [4] it was 12.5%; in assay [5], 58.4%; in assay [6], 3.04%. Besides, the inhibition in assay [7] was 5.07%; in [8] it was -4.51%; in assay [9], 47.9%; in [10] it was 4.13%; in assay [11], 36.3%; in assay [12], 6.72%. Further, the inhibition in assay [13] was 27.7%; in assay [14], 3.93%; in [15] it was 44.8%; in assay [16], 4.16%; in [17], 12.6%; in assay [18], 2.9%. The inhibition came to 12.6% in assay [19] and 18.5% in assay [20].

Regarding `NC(=O)c1cc(-c2ccc(F)cc2)cc(-c2ccncc2)c1N`, the inhibition in assay [1] is -0.4%; in assay [2] it was 3.69%; in assay [3] it was 3.15%; in assay [4] it was 3.87%; in assay [5], 2.92%; in [6], 3.85%. The inhibition in assay [7] was 12.4%; in [8], -2.58%; in assay [9], 11.4%; in [10] it was 3.42%; in assay [11] it was 4.02%; in [12], 2.72%. The inhibition in [13] was 3.54%; in assay [14], -0.44%; in [15], -4.53%; in assay [16] it was 6.15%; in assay [17], 5.86%; in [18], 0.12%. Also, the inhibition was 2.33% in assay [19] and 4.49% in [20].

As to `COc1ccc(-c2ccc3c(NC(=O)C4CC4)n[nH]c3n2)cc1`, the inhibition was 2.48% in assay [1]; 1.11% in [2]; 5.12% in assay [3]; -0.49% in assay [4]; 5.04% in assay [5]; 2.08% in [6]. Besides, the inhibition in assay [7] was found to be 2.53%; in assay [8], 0.27%; in assay [9] it was 8.48%; in [10], 1.67%; in assay [11], 9.18%; in assay [12] it was 3.59%. Moreover, the inhibition was 5.77% in assay [13]; -5.01% in assay [14]; 8.55% in assay [15]; 4.51% in assay [16]; 8.53% in [17]; 1.22% in assay [18]. Besides, the values for the inhibition in assay [19] and in assay [20] were 0.37% and 5.28%, respectively.

Consider `FC(F)(F)c1cccc(Nc2nccc(-c3cnn4nc(-c5ccccc5)ccc34)n2)c1`, for which the inhibition is -0.33% in assay [1]; 0.37% in [2]; 3.54% in assay [3]; -0.78% in assay [4]; 3.9% in assay [5]; -1.01% in assay [6]. Also, the inhibition in assay [7] is 5.95%; in assay [8], -2.57%; in [9] it was 6.07%; in assay [10] it was 0.08%; in [11], 3.33%; in assay [12] it was 2.71%. The inhibition in [13] turned out to be 8.1%; in assay [14] it was 1.82%; in assay [15], 10.2%; in [16], 3.86%; in assay [17] it was 5.68%; in assay [18], 0.58%. The inhibition in [19] is 2.4%; in assay [20], 2.1%.

For `CN(C)c1ccc2c(c1)/C(=C/Nc1ccc(S(N)(=O)=O)cc1)C(=O)N2`, the inhibition in assay [1] came out at 46.2%; in assay [2], 15.4%; in assay [3], 65.2%; in assay [4], 21%; in assay [5], 73.1%; in assay [6] it was 3.16%. Besides, the inhibition in assay [7] was found to be 4.14%; in assay [8], 1.02%; in assay [9] it was 12.5%; in [10] it was 6.26%; in assay [11] it was 50.7%; in assay [12] it was 4.95%. For the same molecule, the inhibition in [13] was 30.4%; in [14], 17.9%; in [15] it was 48%; in [16], 3%; in [17], 18.1%; in assay [18] it was 5.66%. The inhibition amounted to 29.9% in [19] and 23.9% in assay [20].
